PubChem BioAssay (NCI)
About 83,000 compounds went through this panel and 20% of them were active in at least one assay; those are over-represented in the sample as a whole.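 96-well plates, one dose, 48 hours. Percent growth reported; active if below 10.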 A number with no mark means an inactive call. Active and inactive are the calls of the source.

Columns and labels:
Assay in all cases: NCI-60 one-dose screen, 48 h (100 = growth as untreated, 0 = no growth, -100 = all killed)
Settings in all cases: 10 µM unless noted
SR leukemia = system: SR leukemia
OVCAR-8 ovarian = system: OVCAR-8 ovarian
OVCAR-5 ovarian = system: OVCAR-5 ovarian
OVCAR-4 ovarian = system: OVCAR-4 ovarian
SK-OV-3 ovarian = system: SK-OV-3 ovarian
IGROV1 ovarian = system: IGROV1 ovarian
OVCAR-3 ovarian = system: OVCAR-3 ovarian
HS 578T breast = system: HS 578T breast
NCI/ADR-RES ovarian = system: NCI/ADR-RES ovarian
T-47D breast = system: T-47D breast
BT-549 breast = system: BT-549 breast
MDA-MB-435 melanoma = system: MDA-MB-435 melanoma
SW-620 colon = system: SW-620 colon
MCF7 breast = system: MCF7 breast
HCT-116 colon = system: HCT-116 colon
HCC-2998 colon = system: HCC-2998 colon
KM12 colon = system: KM12 colon

| Compound | growth (SR leukemia) | growth (OVCAR-8 ovarian) | growth (OVCAR-5 ovarian) [%] | growth (OVCAR-4 ovarian) [%] | growth (SK-OV-3 ovarian) | growth (IGROV1 ovarian) | growth (OVCAR-3 ovarian) | growth (HS 578T breast) | growth (NCI/ADR-RES ovarian) | growth (T-47D breast) | growth (BT-549 breast) [%] | growth (MDA-MB-435 melanoma) | growth (SW-620 colon) | growth (MCF7 breast) | growth (HCT-116 colon) | growth (HCC-2998 colon) | growth (KM12 colon) |
| --- | --- | --- | --- | --- | --- | --- | --- | --- | --- | --- | --- | --- | --- | --- | --- | --- | --- |
| Fc1ccc(-c2cnc3nonc3n2)c(F)c1 | 74.5% | 102% | 96.8 | 93.3 | 92.1% | 108% | 81.5% | 98.1% | 104% | 80.8% | 91.6 | 84.4% | 97% | 85% | 96.9% | 93.5% | 82.9% |
| CCN1CCN(Cc2ccc(NC(=O)Nc3ccc(-n4ccc5c(NC(=O)c6ccccc6)nccc54)cc3)cc2C(F)(F)F)CC1 | -30.9% (active) | -28.5% (active) | 30.7 | 78.8 | 62.7% | 43.9% | -51.9% (active) | 74.1% | 27.8% | 75.6% | 68.5 | -61.5% (active) | -11.9% (active) | -90% (active) | -83.6% (active) | 68.3% | 14.3% |
| CCOC(=O)C1C(=O)C=C(c2ccccc2)CC1c1sc(N(C)Cc2ccccc2)nc1Cl (stereo not drawn) | 81.4% | 89.2% | 107 | 90.7 | 87.4% | 110% | 102% | 76.2% | 94.6% | 60.4% | 96.1 | 96.2% | 90.3% | 79.9% | 80.1% | 109% | 90.9% |
| C#Cc1cccc(Nc2nc3cc([N+](=O)[O-])ccc3nc2Nc2ccc(O)cc2)c1 | 3.34% (active) | 18.3% | 45.8 | 43.9 | 39% | 27.2% | -26.2% (active) | 44.6% | 24.7% | -0.313% (active) | 27.7 | 12.2% | -52.9% (active) | 2.84% (active) | -11.9% (active) | 5.14% (active) | -36.3% (active) |
| COc1cc(Cl)cc(-c2nn(C(=O)NCCN3CCOCC3)cc2-c2ccncc2)c1 | 29.8% | 72.9% | 99.5 | 102 | 48.7% | 61.5% | 20.3% | 97% | 60.9% | 57.4% | 115 | 2.37% (active) | 57.5% | 28.1% | 51.3% | 88.6% | 61.7% |
| Cc1[nH]c2ccccc2c1C1=CC(=O)C=CC1=O | 12.2% | 89.3% | 103 | 85.6 | 120% | 79.6% | 36.7% | 99.7% | 77% | 28.5% | 96.9 | 38.9% | 69.2% | 55.3% | 82.4% | 98.8% | 88.2% |
| COc1ccc2[nH]cc(C3(c4c[nH]c5ccc(OC)cc45)C(=O)Nc4ccc(F)cc43)c2c1 | 11.8% | 94.4% | 94.1 | 86.7 | 94.5% | 74.2% | 86.6% | 73.4% | 94% | 93.7% | 80.1 | 9.03% (active) | 25.9% | 66.2% | 69% | 72% | 51.1% |
| CCN(CC)CCNC(=O)n1cc(-c2ccncc2)c(-c2ccc(Cl)c(OC)c2)n1 | 80.7% | 31% | 98.8 | 92.6 | 75.5% | 88.8% | 101% | 90.1% | 83.5% | 69.2% | 96.3 | 97.2% | 113% | 85.9% | 84% | 99% | 103% |
| CCOC(=O)Cc1cc(Br)c(OCc2ccccc2)c(Br)c1 | 84.5% | 95.5% | 85 | 94.5 | 109% | 85.6% | 113% | 101% | 102% | 85.6% | 98.3 | 96.3% | 113% | 107% | 93.8% | 98.5% | 107% |
| O=C1CCCN1C1CCN2CCCc3cccc1c32 (stereo not drawn) | 83.5% | 103% | 99.9 | 105 | 110% | 98.5% | 121% | 112% | 108% | 94.1% | 134 | 108% | 108% | 96.9% | 101% | 105% | 109% |
| OC(CCCCCCCCC(O)CN1CCc2ccccc2C1)CN1CCc2ccccc2C1 (stereo not drawn) | 104% | 104% | 102 | 96.2 | 105% | 95.1% | 107% | 108% | 98.1% | 99.6% | 101 | 99.8% | 104% | 95.9% | 98% | 102% | 106% |
| CC(C)c1nc2ccccc2n1CC(=O)N/N=C/c1cccc(O)c1 | 89.7% | 92.6% | 108 | 104 | 93.2% | 118% | 109% | 98.3% | 109% | 103% | 99.7 | 99.8% | 93.6% | 105% | 87% | 104% | 103% |
| CC1(C)OC2OC3C(CN)OC(c4ccccc4)OC3C2O1 (stereo not drawn) | 96.2% | 103% | 104 | 111 | 104% | 121% | 105% | 118% | 100% | 92.6% | 103 | 110% | 122% | 103% | 101% | 94.9% | 104% |
| CCCCCCCCCCCCCCCC1=NC(C)(C)CN1C(C)C | -49.7% (active) | -16.8% (active) | 56.2 | 24.3 | -6.62% (active) | -32.9% (active) | -43.2% (active) | -31.6% (active) | -22% (active) | -11.2% (active) | 71.3 | -59.3% (active) | -69.1% (active) | -27.6% (active) | -73.5% (active) | -89.9% (active) | -73.2% (active) |
